This is an account of results in PubChem BioAssay (NCI).

Holding throughout (assay): NCI-60 one-dose screen, 48 h (100 = growth as untreated, 0 = no growth, -100 = all killed)
Experiment [1] has as its system T-47D breast. The conditions noted are these: 10 µM.
Experiment [2] relates to BT-549 breast. The conditions noted are these: 10 µM.
The test system of experiment [3] is MDA-MB-435 melanoma. The note with it: 10 µM.
The subject of experiment [4] is SW-620 colon. The conditions noted are these: 10 µM.
In experiment [5] the test system is MCF7 breast. The conditions noted are these: 10 µM unless noted.
For experiment [6], the system named is HCT-116 colon. The note with it: 10 µM.
Experiment [7] has as its system HCC-2998 colon. The note with it: 10 µM.
For experiment [8], the system named is KM12 colon. The note with it: 10 µM.

Structures are written as SMILES. Compounds without any hit were thinned out: in the full panel of roughly 83,000, 20% have a hit.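 Testing used 96-well plates and a 48-hour single-concentration exposure. Example: -40 means 40% of the starting cells died.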 A number with no mark means an inactive call. The source made the active and inactive calls. The calls were made as follows: active = growth percent below 10; inactive = the rest.

As to `Cc1ccc(/C(C#N)=C/c2ccc3c(c2)OCO3)cc1`, the growth in experiment [1] was 64.1%; in experiment [2], 87.1%; in experiment [3], -11.1% (active); in experiment [4], 32%; in experiment [5], 49.7%; in experiment [6], 72.8%. Moreover, the growth in experiment [7] was 74.3%; in experiment [8], 26.1%.
Turning to `CCc1ccc(/C(C#N)=C/C=C/c2ccccc2)cc1`, the growth in experiment [1] is 35.3%; in experiment [2] it was 68.5%; in experiment [3] it was -17.5% (active); in experiment [4], 21%; in experiment [5], 16.2%; in experiment [6], 33.5%. Moreover, the growth in experiment [7] was 60.8%; in experiment [8], 35.1%.
For the compound `N=c1c(C(=O)OCc2ccccc2)ncc(CCl)n1O`, the growth in experiment [1] was 93.9%; in experiment [2] it was 80.6%; in experiment [3], 96.1%; in experiment [4] it was 86.9%; in experiment [5], 91.9%; in experiment [6], 78.3%. Further, the values for the growth in experiment [7] and in experiment [8] were 104% and 102%, respectively.
With `O=C1C=C(O)C(=O)C=C1O`, the growth was 93.9% in experiment [1]; 103% in experiment [2]; 109% in experiment [3]; 104% in experiment [4]; 96.5% in experiment [5]; 105% in experiment [6]. Also, the values for the growth in experiment [7] and in experiment [8] were 111% and 107%, respectively.
For `Cc1cc(=O)n(-c2ccc(F)cc2)[nH]1`, the growth in experiment [1] is 69.5%; in experiment [2], 105%; in experiment [3], 105%; in experiment [4], 103%; in experiment [5] it was 86.7%; in experiment [6] it was 104%. The growth in experiment [7] and in experiment [8] was 106% each time.
As to `COc1ccc(/C=C/c2cccc[n+]2C)cc1`, the growth in experiment [1] is 97.4%; in experiment [2] it was 89.8%; in experiment [3] it was 100%; in experiment [4], 79.9%; in experiment [5], 96%; in experiment [6] it was 106%. Also, the growth is 83.6% in experiment [7] and 33% in experiment [8].
For the compound `CCOC(=O)c1ccc(Nc2sc(C(=O)c3cccc([N+](=O)[O-])c3)c(N)c2C#N)cc1`, the growth was 48% in experiment [1]; 52.9% in experiment [2]; -2.02% (active) in experiment [3]; 5.69% (active) in experiment [4]; 7.42% (active) in experiment [5]; 0.851% (active) in experiment [6]. Further, the values for the growth in experiment [7] and in experiment [8] were 45.8% and 17.5%, respectively.
For the compound `CC(=O)c1ccc2c(ccc3ccccc32)c1`, the growth is 98.9% in experiment [1]; 98.1% in experiment [2]; 96.3% in experiment [3]; 99.7% in experiment [4]; 96.3% in experiment [5]; 90.3% in experiment [6]. Also, the growth was 109% in experiment [7] and 106% in experiment [8].
In the case of `Nc1ccc(N)c([N+](=O)[O-])c1`, the growth in experiment [1] is 91.3%; in experiment [2], 96.9%; in experiment [3], 109%; in experiment [4] it was 97.7%; in experiment [5], 101%; in experiment [6], 99.6%. Moreover, the growth in experiment [7] was 106%; in experiment [8], 104%.
On to `CC1(C)OC(=O)C(c2ccsc2)C(=O)O1`, for which the growth in experiment [1] is 90.4%; in experiment [2] it was 124%; in experiment [3] it was 101%; in experiment [4] it was 108%; in experiment [5] it was 104%; in experiment [6] it was 92.1%. For the same compound, the growth in experiment [7] is 107%; in experiment [8], 102%.
As for `CCOc1ccc(/C=C/C(=O)c2ccccc2)cc1`, the growth in experiment [1] was 88.8%; in experiment [2], 102%; in experiment [3], 89.2%; in experiment [4], 96.4%; in experiment [5] it was 70.5%; in experiment [6], 83.7%. In addition, the growth in experiment [7] is 92.5%; in experiment [8], 80.2%.
For `N#CC1(Nc2ccc3c4c(cccc24)CC3)CCCCC1`, the growth in experiment [1] is 54.9%; in experiment [2], 96.3%; in experiment [3] it was 99%; in experiment [4] it was 110%; in experiment [5], 15.4%; in experiment [6], 108%. Besides, the growth was 116% in experiment [7] and 90.1% in experiment [8].
`c1ncc2[nH]cnc2n1`: the growth is 94.5% in experiment [1]; 106% in experiment [2]; 108% in experiment [3]; 96.7% in experiment [4]; 93.5% in experiment [5]; 92.4% in experiment [6]. In addition, the growth in experiment [7] is 93.7%; in experiment [8], 105%.
For `c1ccc(CN2COc3c(ccc4c3OCN(Cc3ccccc3)C4)C2)cc1`, the growth in experiment [1] is 13.1%; in experiment [2], 12.6%; in experiment [3] it was 22.1%; in experiment [4], 29.8%; in experiment [5], 28.5%; in experiment [6] it was 22%. The growth in experiment [7] is -14.5% (active); in experiment [8], 25.3%.
With `COC(=O)c1ccccc1Br`, the growth in experiment [1] is 109%; in experiment [2], 109%; in experiment [3], 98.5%; in experiment [4], 109%; in experiment [5], 106%; in experiment [6], 92%. The growth in experiment [7] was 106%; in experiment [8], 94.7%.
As to `CC(=O)Nc1ccc(NC(C)=O)c2c1C(=O)c1ccccc1C2=O`, the growth is 81.2% in experiment [1]; 36.4% in experiment [2]; 107% in experiment [3]; 91% in experiment [4]; 87.3% in experiment [5]; 79.3% in experiment [6]. Moreover, the growth is 105% in experiment [7] and 94.5% in experiment [8].
`COC(=O)c1cccc(Br)c1`: the growth in experiment [1] was 111%; in experiment [2], 107%; in experiment [3] it was 94%; in experiment [4], 114%; in experiment [5] it was 116%; in experiment [6] it was 97.8%. The growth is 107% in experiment [7] and 112% in experiment [8].
For `Cc1ccc(CCCC(=O)O)c(C)c1`, the growth in experiment [1] was 95.2%; in experiment [2], 101%; in experiment [3] it was 100%; in experiment [4], 99.7%; in experiment [5] it was 105%; in experiment [6] it was 103%. Also, the growth is 118% in experiment [7] and 107% in experiment [8].
